The panel holds about 83,000 compounds, 20% with a hit somewhere; the sample as a whole holds those more often.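 Plates (96-well) were seeded with cells, treated with compound at one concentration, and incubated for 48 hours before percent growth was determined.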 Values without a mark were called inactive. Active and inactive are the calls of the source. The calls were made as follows: active = growth percent below 10; inactive = the rest.
Experiments:
Assay in all cases: NCI-60 one-dose screen, 48 h (100 = growth as untreated, 0 = no growth, -100 = all killed)
Conditions in all cases: 10 µM unless noted
[1] = tested on: SK-MEL-2 melanoma
[2] = tested on: EKVX NSCLC
[3] = tested on: SN12C renal
[4] = tested on: UO-31 renal
[5] = tested on: TK-10 renal
[6] = tested on: ACHN renal
[7] = tested on: CAKI-1 renal
[8] = tested on: A498 renal
[9] = tested on: CCRF-CEM leukemia
[10] = tested on: MOLT-4 leukemia

Compound | growth [1] | growth [2] | growth [3] | growth [4] | growth [5] | growth [6] | growth [7] | growth [8] | growth [9] | growth [10]
CC[C@H](C)C(=O)O[C@H]1CCC=C2C=C[C@H](C)[C@H](CC[C@@H]3CC=CC(=O)O3)[C@H]21 | 81.7% | 110% | 67.7% | 71.8% | 105% | 86.9% | 90.5% | 97% | 6.89% (active) | 45.6%
CCCCCCCCCCCCCCCCCCOc1ccccc1CC(=O)OCC[N+](CC)(CC)CC | -10.1% (active) | 43.4% | 15.2% | 89.5% | 38.5% | 64.4% | 35.6% | 65.9% | 15.7% | 12.8%
CNC(C)[C@H]1CCC2C3CCC4C[C@@H](N(C)C(=O)c5ccccc5)CC[C@]4(C)C3CC[C@@]21C (stereo not given in full) | 38.7% | 24.5% | 34.6% | -9.71% (active) | 65.4% | 46.9% | 58.2% | 57.3% | 21.7% | 16.5%
c1ccc(Nc2cc(-c3cccnc3)[nH]n2)cc1 | 112% | 98.1% | 99.3% | 80% | 103% | 91.8% | 90.1% | 69% | 106% | 93.6%
COc1c(B(O)O)cc(C)cc1-c1nc2ccc3[nH]ncc3c2c2c1CCCC2 | 102% | 54.2% | 52% | 23.5% | 19.7% | 57% | -31.8% (active) | 49.2% | 35.1% | 19.7%
CCCC1CCC(O)(C(C)(O)C(=O)NC2C(=O)N3NCCCC3C(=O)N(O)C(C)C(=O)N3NCCCC3C(=O)N3NCC(O)CC3C(=O)NC(C)C(=O)OC2C(C)C)OC1CC (stereo not given) | -43.7% (active) | -63.4% (active) | -67.9% (active) | 0.226% (active) | -85.3% (active) | -68.1% (active) | -82.6% (active) | -95.5% (active) | -84.5% (active) | -82.7% (active)
C[C@]12CC[C@@H]3c4cc(OC(F)F)c(OS(N)(=O)=O)cc4CC[C@H]3[C@@H]1CC[C@@H]2OS(N)(=O)=O | 36.1% | 19% | 42% | 42.9% | 100% | 40.6% | 39.1% | 94.8% | 22.9% | 20.6%
CC(C)n1cnc2c(Nc3cccc(Cl)c3)nc(N[C@H]3CCCC[C@@H]3N)nc21 | 78.3% | 54.1% | 50.6% | 31.7% | 67.4% | 29.9% | 49.5% | 94.9% | 66.6% | 7.51% (active)
COc1cc2cc(Oc3ccc(NC(=O)Nc4cccc(C(F)(F)F)c4)cc3)c(C)nc2cc1OCCN1CCOCC1 | 78.6% | 25.4% | 47.7% | 51.8% | 66.3% | 21.4% | 56.2% | 64.2% | 23.9% | 6.76% (active)
O=C(N/N=C/[C@H](O)[C@H](O)[C@H](O)CO)c1ccc(NC(=O)c2cccnc2)cc1 | 118% | 105% | 94.5% | 83.7% | 104% | 109% | 94.1% | 99.3% | 99.2% | 109%
O=C(N/N=C/c1ccc(Cl)cc1)c1ccc(C(F)(F)F)nc1Nc1cccc(C(F)(F)F)c1 | 25.8% | 17.7% | 4.9% (active) | 10% | 26.6% | 13% | -5.88% (active) | 12.6% | 33.9% | 2.2% (active)
COc1cccc(-c2nn(-c3ccccc3)cc2-c2ccnc(N3CCOCC3)c2)c1 | 96.7% | 82.2% | 98% | 66.2% | 92% | 84.3% | 81.4% | 71.7% | 97.8% | 59.2%
COc1ccc(CN2c3ccccc3CCc3ccccc32)cc1F | 27.2% | 41.1% | 39.1% | 43.2% | 62.7% | 35.6% | 29.7% | -6.65% (active) | 4.49% (active) | 16.2%
CCCCC[C@H](O)C/C=C1/C(=O)C=C[C@@H]1C/C=C\CCCC(=O)O | 79.6% | 100% | 52.3% | 81.9% | 111% | 83.2% | 80.7% | 109% | 14.9% | 43.2%
Oc1ccc(C#CCOc2ccccc2)cc1CNCCN(Cc1ccccn1)Cc1ccccn1 | 61.2% | 16% | 13.9% | -2.48% (active) | 26.2% | 9.66% (active) | 28.4% | -21.8% (active) | 6.83% (active) | 1.72% (active)
CNCCCNc1nc2ccccc2c2c(=O)c3cc(F)ccc3sc12 | 91% | 64.7% | 58.7% | 20.8% | 43.3% | 10.9% | -60.9% (active) | 28% | -3.67% (active) | -27.9% (active)
O=[N+]([O-])c1ccc(Cl)c(-c2cc(CCCCO)on2)c1 | 118% | 103% | 94.5% | 86% | 119% | 101% | 87.2% | 87.1% | 108% | 109%
O=C(Oc1cccc2ccccc12)Oc1cccc2ccccc12 | 104% | 88.3% | 97.2% | 55% | 139% | 98% | 86.8% | 107% | 88.7% | 93.2%
c1ccc2c(c1)Nc1ccncc1S2 | 119% | 73.1% | 97.6% | 78.5% | 109% | 94.2% | 61.2% | 80.7% | 117% | 142%
Cc1nn(-c2ccccc2)c2c1N=c1s/c(=C\c3ccc(C(F)(F)F)cc3)c(=O)n1CN2 | 47.1% | 59.3% | 71.4% | 43.4% | 80% | 59.8% | 59.9% | 63.5% | 38.3% | 98.8%
CCCCN(C)N=Nc1ccc(C(N)=O)cc1 | 107% | 96.2% | 96.7% | 57.1% | 111% | 107% | 59% | 89.7% | 110% | 87.7%
CCOC(=O)c1sc2ncc(-c3ccc(C)cc3)n2c1C | 101% | 88.4% | 86.6% | 78.2% | 147% | 84% | 88.1% | 104% | 89.5% | 90.1%
Cc1cc(=O)[nH]c(=O)n1Cc1cn(-c2c3ccccc3nc3ccccc23)nn1 | 107% | 103% | 88.7% | 82.6% | 96.1% | 87.4% | 91% | 101% | 64.7% | 48.5%
COC1=C(C)C(=O)c2c(c(CCCl)c3n2CCC3O)C1=O (stereo not given) | -48.8% (active) | 13.6% | 6.15% (active) | -60.4% (active) | -35.2% (active) | -3.06% (active) | 10.9% | -79.9% (active) | 66.3% | 74.6%
NCCCNc1nc2ccccc2c2c(=O)c3cc(C(F)(F)F)ccc3sc12 | 89.7% | 71.6% | 51.9% | 31.9% | 51.9% | -10.8% (active) | -67.7% (active) | 23.6% | 5.18% (active) | -20.1% (active)

— PubChem BioAssay (NCI)
